Legend:
Details in all cases: concentration: 1 μM, replicates: in singlicate; n = 1
MAP3K15 = tested on: MAP3K15
MAP3K1 = tested on: MAP3K1
MAP3K2 = tested on: MAP3K2
MAP3K3 = tested on: MAP3K3
MAP3K4 = tested on: MAP3K4
MAP4K2 = tested on: MAP4K2
MAP4K3 = tested on: MAP4K3
MAP4K4 = tested on: MAP4K4
MAP4K5 = tested on: MAP4K5
MAPKAPK2 = tested on: MAPKAPK2
MAPKAPK5 = tested on: MAPKAPK5
MARK1 = tested on: MARK1
MARK2 = tested on: MARK2
MARK3 = tested on: MARK3
MARK4 = tested on: MARK4
MAST1 = tested on: MAST1
MEK1 = tested on: T1, MEK1
T1 construct: gene MAP2K1

MEK2 = tested on: T2, MEK2
T2 construct: gene MAP2K2

MEK3 = tested on: T3, MEK3
T3 construct: gene MAP2K3

MEK4 = tested on: T4, MEK4
T4 construct: gene MAP2K4
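Note: KINOMEscan kinase panel screen.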

| SMILES | %Inh (MAP3K15) | %Inh (MAP3K1) | %Inh (MAP3K2) | %Inh (MAP3K3) | %Inh (MAP3K4) | %Inh (MAP4K2) | %Inh (MAP4K3) | %Inh (MAP4K4) | %Inh (MAP4K5) | %Inh (MAPKAPK2) | %Inh (MAPKAPK5) | %Inh (MARK1) | %Inh (MARK2) | %Inh (MARK3) | %Inh (MARK4) | %Inh (MAST1) | %Inh (MEK1) | %Inh (MEK2) | %Inh (MEK3) | %Inh (MEK4) |
| --- | --- | --- | --- | --- | --- | --- | --- | --- | --- | --- | --- | --- | --- | --- | --- | --- | --- | --- | --- | --- |
| O=C(O)C(F)(F)F.O=c1[nH]ccc2nc(N[C@@H]3CCNC3)nc(Nc3ccc4c(c3)S(=O)(=O)CC4)c12 [GSK2181306] | 49% | 28% | 85% | 76% | 34% | 100% | 96% | 92.6% | 95.6% | 33% | 90.4% | 65% | 91.7% | 70% | 81% | 12% | 97.5% | 94.7% | 93.5% | 91% |
| Cc1ccc(NC(=O)c2cccc(N3CCCCC3)c2)cc1-c1ccc(C(=O)NCC2CC2)cc1 [GSK1917008] | 11% | 17% | 0% | 0% | 28% | 5% | 80% | 16% | 22% | 18% | 0% | 0% | 0% | 20% | 10% | 0% | 0% | 0% | 0% | 8% |
| CCn1c(-c2nonc2N)nc2c(-c3ccccc3)ncc(OCCCN)c21.O=C(O)C(F)(F)F.O=C(O)C(F)(F)F [GSK260205] | 0% | 17% | 98.2% | 97.7% | 6% | 3% | 0% | 76% | 5% | 13% | 0% | 0% | 0% | 0% | 0% | 28% | 0% | 0% | 0% | 13% |
| O=C(Nc1n[nH]c2nc(-c3ccccc3O)ccc12)C1CC1 [SB-711880] | 0% | 0% | 19% | 4% | 0% | 0% | 44% | 58% | 0% | 0% | 0% | 0% | 43% | 0% | 0% | 31% | 5% | 25% | 40% | 34% |
| Cc1ccc(O)cc1Nc1ccnc2ccc(C(C)(C)C)cc12 [GW856805] | 26% | 27% | 32% | 31% | 23% | 43% | 0% | 0% | 4% | 0% | 0% | 36% | 20% | 21% | 37% | 69% | 17% | 21% | 67% | 42% |
| COc1cccc2c(-c3ccncc3)c(-c3ccc(F)cc3)nn12 [GW468513] | 0% | 5% | 3% | 0% | 6% | 0% | 0% | 33% | 2% | 13% | 0% | 0% | 0% | 0% | 3% | 15% | 0% | 1% | 0% | 19% |
| CCn1cnc2c(NCc3ccccc3)ncnc21 [SKF-96418] | 22% | 16% | 14% | 0% | 2% | 0% | 0% | 0% | 0% | 0% | 0% | 3% | 0% | 27% | 14% | 67% | 20% | 37% | 40% | 23% |
| CC(C)c1nc(-c2ccc(F)c(NS(=O)(=O)c3c(F)cccc3F)c2)c(-c2ccnc(Nc3ccc(N4CCOCC4)nc3)n2)s1 [GSK1804250] | 26% | 17% | 13% | 0% | 23% | 8% | 22% | 4% | 58% | 14% | 0% | 0% | 15% | 0% | 16% | 0% | 17% | 27% | 19% | 100% |
| CN(c1ccc(NC(=O)N2CCN(CCCN3CCOCC3)CC2)cc1)c1ccnc(Nc2ccc(CS(C)(=O)=O)cc2)n1.Cl [GW830899] | 0% | 0% | 0% | 8% | 15% | 0% | 18% | 7% | 30% | 0% | 0% | 0% | 1% | 1% | 30% | 0% | 0% | 23% | 0% | 0% |
| CCNc1nccc(-c2c(-c3ccc(F)cc3)ncn2C2CCN(C)CC2)n1 | 0% | 0% | 0% | 0% | 0% | 0% | 0% | 0% | 0% | 0% | 0% | 0% | 0% | 0% | 0% | 46% | 4% | 15% | 0% | 0% |
| Cc1cccc(Nc2nc(NCCN)ncc2C(N)=O)c1 [GSK1292139] | 0% | 4% | 62% | 31% | 22% | 98.4% | 32% | 83% | 26% | 2% | 44% | 0% | 39% | 7% | 0% | 0% | 0% | 9% | 94.9% | 55% |
| CCNC(=O)/C=C/c1n[nH]c2cc(Sc3ccccc3C(=O)NC)ccc12 | 5% | 38% | 20% | 30% | 3% | 30% | 65% | 39% | 24% | 12% | 18% | 0% | 34% | 0% | 3% | 0% | 17% | 18% | 14% | 0% |
| Nc1cccc(-c2ccc3c(N)n[nH]c3c2)c1 [GSK2193613] | 0% | 100% | 0% | 0% | 4% | 91.1% | 1% | 19% | 0% | 0% | 0% | 0% | 0% | 0% | 0% | 0% | 53% | 39% | 0% | 12% |
| COc1ccc(C)c(Nc2ccnc(Nc3ccc(-c4cnc[nH]4)cc3)n2)c1.Cl [GW784041] | 0% | 0% | 0% | 28% | 18% | 0% | 6% | 23% | 19% | 0% | 0% | 9% | 0% | 14% | 24% | 0% | 31% | 55% | 0% | 0% |
| Cc1ccc(NC(=O)c2ccnc(N3CCCCC3)c2)cc1-c1ccc(C(=O)NCC2CC2)cc1 [GW775610] | 0% | 0% | 0% | 0% | 0% | 0% | 11% | 0% | 26% | 12% | 5% | 0% | 14% | 0% | 2% | 37% | 4% | 0% | 45% | 0% |
| Cc1ccccc1CC(=O)N1CCc2cc(-c3cn(C)c4ncnc(N)c34)ccc21 [GSK2603346] | 20% | 19% | 88% | 62% | 90% | 29% | 97.8% | 0% | 88% | 7% | 0% | 0% | 0% | 0% | 0% | 0% | 0% | 0% | 1% | 27% |
| CN(C)c1ncnc2nc[nH]c12 [SKF-31736] | 37% | 11% | 16% | 0% | 0% | 0% | 0% | 0% | 0% | 0% | 0% | 0% | 9% | 23% | 9% | 49% | 28% | 46% | 54% | 8% |
| COc1ccc(NC(=O)c2ccoc2)cc1-c1ccc(C(=O)NCC2CC2)cc1 [GW810437] | 4% | 13% | 9% | 0% | 6% | 10% | 0% | 0% | 7% | 0% | 0% | 17% | 0% | 47% | 18% | 56% | 13% | 24% | 36% | 0% |
| COc1cc(Nc2nccc(N3CCC(NS(=O)(=O)c4ccc(NC(C)=O)cc4)CC3)n2)cc(OC)c1OC [GSK1379825] | 0% | 11% | 18% | 0% | 31% | 0% | 40% | 68% | 53% | 0% | 0% | 14% | 1% | 0% | 15% | 13% | 0% | 0% | 6% | 14% |
| COc1cccc(-c2nc(-c3ccccc3)[nH]c2-c2ccncc2)c1 [SB-610250] | 0% | 16% | 9% | 0% | 0% | 0% | 0% | 1% | 0% | 17% | 0% | 0% | 0% | 0% | 0% | 22% | 0% | 0% | 0% | 0% |
| CC(=O)Nc1cn2nc(Oc3cccc(NC(=O)c4cccc(C(F)(F)F)c4)c3)ccc2n1 | 0% | 0% | 0% | 22% | 19% | 0% | 91.7% | 36% | 90% | 0% | 0% | 0% | 0% | 8% | 20% | 8% | 0% | 18% | 0% | 0% |

Reference: publication PMC5540273 (PLoS ONE, 2017)
